Anthrax LF prot: inhibitors of Bacillus anthracis lethal factor protease; inhibition, % at 10 µM; 360,000 tested, 0.12% active; multiplex microsphere protease cleavage assay, LF; AID 588501; P15917; further: plate controls were buffer without enzyme for full effect and enzyme alone for no effect
BoNT F protease: blocks Botulinum neurotoxin F light chain protease. inhibition, % at 10 µM. Multiplex microsphere protease cleavage assay, flow cytometry. 360,000 tested, 0.22% active. AID 588497; in the data active means inhibition above about 35%, passing the limit was not always enough; inconclusive means no clear call, values can overlap the other calls; further: plate controls were buffer without enzyme for full effect and enzyme alone for no effect
BoNT A protease: BoNT A light chain protease inhibition. 360,000 tested, 0.17% active. multiplex microsphere protease substrate cleavage, flow cytometry. AID 588499. inhibition, % at 10 µM; further: plate controls were buffer without enzyme for full effect and enzyme alone for no effect
Autofluor counter: counter-screen for toxin protease inhibitors: compound fluorescence. fluorescence intensity (concentration not given with the values). compound autofluorescence counterscreen, microsphere flow cytometry; active compounds read high. AID 624483. 360,000 tested, 3.1% active; in the data active means fluorescence intensity above about 16000; inconclusive means no clear call, values can overlap the other calls
MazF activator: activators of E. coli MazEF toxin-antitoxin RNase. P0AE70. FAM/BHQ RNA-DNA oligo cleavage fluorescence, 5 h. activation, % at 20 µM. 350,000 tested, 0.32% active; in the data active means activation above about 50%
* = called active by the depositor; u = inconclusive; x = no result given; + = active, no number. A selection: hits, their analogues and other compounds. The true share with any hit is near 3.6%. Unless noted, no stated cut-off is given here; in the data, active means inhibition above about 30%; inconclusive means no clear call, values can overlap the other calls; inactive means below that.

SMILES	Anthrax LF prot	BoNT F protease	BoNT A protease	Autofluor counter	MazF activator
Cc1cc(C)cc(NC(=O)CSc2nnc(-c3ccccc3C)o2)c1	-8.2	-0.5	u	19314*	4.6
COc1cnc(-c2ccccn2)nc1Sc1ccc(Cl)cc1	-1.7	-6.0	u	21806*	-14.3
Cc1cc(C)c2[nH]c(=O)c(C(c3nnnn3CC3CCCO3)N3CCC(C)CC3)cc2c1 (stereo not given)	-1.2	-3.3	u	26168*	-14.6
CN(C)C(=O)CSc1nnc(C23CC4CC(CC(C4)C2)C3)o1	-11.9	-0.6	u	22684*	0.5
Cc1occc1-c1n[nH]c(=S)n1CC(C)C	-1.5	-1.6	-2.7	23617*	-6.3
Cc1ccc(S(=O)(=O)N2CCCCC2)cc1C(=O)NCCC1=CCCCC1	2.1	u	1.1	4532	-1.0
CCOc1c(Cl)cc(CNCC(O)c2ccccc2)cc1OC (stereo not given)	0.0	-5.4	-0.5	2115	3.1
Cc1ccc(NC(=S)NNC(=O)c2c([N+](=O)[O-])c(C)nn2C)cc1	-1.5	-4.1	-0.9	23365*	-8.4
Cc1cc(NC(=O)c2cnn3cccnc23)no1	1.5	3.0	1.1	12933	-3.7
CCOC(=O)C1=C(C)OC(N)=C(C#N)C12C(=O)N(C)c1ccccc12 (stereo not given)	-5.4	-0.1	0.2	2706	62.8*
CCCOC(=S)N/C(=N\S(=O)(=O)c1ccccc1)c1ccccc1	-3.2	-0.5	-0.6	23253*	-0.4
Cc1noc(C)c1CS(=O)(=O)c1ccc(Br)cc1	1.8	-0.7	-0.5	10237	-4.7
O=C(c1cccs1)N1CCN(C2CCCCC2)CC1	-3.6	3.8	u	20556*	-3.9
CCOc1cccc(C2C(C(=O)c3ccc(C)o3)=C(O)C(=O)N2c2nccs2)c1 (stereo not given)	3.2	17.4	1.4	4688	+
CCOc1ccc(CC2NCCc3cc(OCC)c(OCC)cc32)cc1OCC (stereo not given)	0.2	-0.3	0.2	4745	-8.3
O=c1oc(-c2ccc(Cl)cc2[N+](=O)[O-])nc2ccccc12	-4.1	-0.6	-0.7	2991	-4.8
CCOC(=O)c1c(C)[nH]c(C(=O)OCc2ccccc2)c1C	0.8	-17.9	-1.9	6722	-8.5
COc1cccc(-c2cc(C(=O)N3CCCc4ccccc43)no2)c1	-22.7	31.3	24.6	12935	-3.5
O=C(O)c1ccc(S(=O)(=O)Nc2ccc3c(c2)OCCO3)cc1	31.2*	u	-3.8	3498	1.3
CCNc1ccc(Br)cc(C(=O)/C=C/c2ccccc2Cl)c1=O	45.1*	18.9	51.8*	16998*	-14.0
COc1ccc(OC)c(NC(=O)C2CCN(c3ncccn3)CC2)c1	-4.2	-1.4	1.3	19922*	1.8
O=C(O)c1ccccc1-n1c2ccccc2c2ccccc21	2.0	9.1	1.5	3616	2.5
CC(C)[C@H](NC(=O)NCc1ccc(Cl)cc1)C(=O)O	0.8	-0.1	-2.3	23334*	3.0
CC(C)/C=C1\CC/C(=C\c2ccc(N(C)C)cc2)C1=O	15.7	9.4	34.2*	6586	419.4*
Cc1ccc(C)c(OCCn2cc(/C=C(\C#N)C(=O)NCc3cccs3)c3ccccc32)c1	-2.0	2.7	2.2	22488*	-6.0
SMILES	Anthrax LF prot	BoNT F protease	BoNT A protease	Autofluor counter	MazF activator
CCc1nnc2sc(-c3ccc(NC(=O)c4ccc5c(c4)OCCO5)cc3)nn12	0.1	-2.2	0.8	2876	-5.9
Cc1ccccc1C(=O)NNc1ccc([N+](=O)[O-])cc1	-8.1	10.5	u	19390*	-5.8
CCn1cc([N+](=O)[O-])c(C(=O)Nc2ccc(Cn3nc(C)cc3C)cc2)n1	-2.4	-6.7	-0.2	10112	10.2
CCCn1c(SCC(=O)N2CCc3ccccc32)n[nH]c1=O	-3.4	-0.3	0.5	3539	5.5
Cc1nn(Cc2ccc(C(=O)N3N=C(C(F)F)CC3(O)C(F)F)o2)c(C)c1[N+](=O)[O-] (stereo not given)	0.8	3.4	-0.2	2100	-0.2
COc1ccc(NC(=O)c2csc3c2CCCC3)cc1	-1.7	-3.1	-1.2	23873*	5.4
CC(OC(=O)c1ccco1)C(=O)Nc1nc(-c2ccccc2)cs1 (stereo not given)	0.0	4.6	0.7	3879	10.3
S=c1nc(-c2ccccc2)[nH]n1-c1ccccc1	-3.4	-5.8	-5.2	25268*	-13.3
CC(=O)Nc1ccc(NC(=O)C2CCN(S(C)(=O)=O)CC2)cc1	3.8	-5.3	-0.1	3943	0.1
CC1CCCCN1CCNS(=O)(=O)c1ccc2c(c1)oc(=O)n2C (stereo not given)	-2.9	-6.1	u	22199*	-1.5
Nc1cc(=O)[nH]c(=S)n1-c1cccc(C(F)(F)F)c1	-5.2	-2.1	-0.4	16135*	9.8
CNC(=O)N(O)C1N(/N=C/c2ccccc2OC)C(=S)SC1(C)C (stereo not given)	19.5	0.1	0.6	3909	-10.6
CCOC(=O)C1CCN(C(=O)c2sc3nc(C)nc(N4CCC(C)CC4)c3c2C)CC1	-1.4	-4.0	-3.0	21764*	3.3
CC1(C)CC(=O)C2=C(C1)OC(N)=C(C#N)C2c1ccccc1 (stereo not given)	-6.9	7.7	2.4	9018	12.2
Cc1ccc2nc(CSc3nnc(-c4ccco4)o3)cc(=O)n2c1	-4.6	-5.3	0.3	5877	7.7
